From PubChem BioAssay AID720706 (Broad Institute, 2013) come the findings set out here.

Hit rate of the full screen: of about 350,000 compounds, about 5,500 (1.6%) were called active.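 The calls were made as follows: active = significant combined selectivity score with lowered wild-type GFP, culture density cut under 30%, mutant RFP and density less affected; inactive = any of these conditions unmet.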 For the sample, actives were picked, then their nearest neighbours and some compounds at random.

The nature of this assay: GFP drop in mixed WT/humanized-ribosome E. coli culture – GFP/RFP fluorescence, OD600, single point, bacterial rRNA inhibitor project, primary screen (AID 720706). The settings on record: E. coli WT GFP vs humanized-ribosome RFP mutants, 24 h; GFP signal change (wild-type ribosome): stronger effect = lower value, DMSO median 0, no signal -100; OD600 change: measured here: OD600 growth, DMSO median 0, no signal -100; RFP signal change: measured here: RFP humanized mutant strains, DMSO median 0, no signal -100, concentration not given here.
Turning to `O=C(Cc1ccc(Cl)cc1)c1ccccc1`, the GFP signal change (wild-type ribosome) is 3.35% (inactive), the OD600 change was 2.91% and the RFP signal change was determined as -5.05%.

As for `CC(=O)NC(c1ccccc1)c1nc(-c2ccccc2C)cs1` (centres undefined), the GFP signal change (wild-type ribosome) was 6.39% (inactive), the OD600 change turned out to be 1.11% and the RFP signal change turned out to be 0.505%.

Regarding `COc1cccc(Nc2nc(N)c([N+](=O)[O-])c(NCc3ccco3)n2)c1`, the GFP signal change (wild-type ribosome) was -45.5% (active), the OD600 change is -19.5% and the RFP signal change is -12.3%.

On to `O=C(C[C@H]1CC[C@@H]2[C@H](COC[C@H](O)CN2Cc2ccc(Oc3ccccc3)cc2)O1)N1CCN(c2ccccc2)CC1`, for which the GFP signal change (wild-type ribosome) was -14.8% (inactive), the OD600 change was -41.1% and the RFP signal change is 19.9%.

Regarding `COc1ccc2c3c([nH]c2c1)[C@@H](CO)N(C(=O)c1ccccc1)CC31CCN(C(=O)Nc2cccc(F)c2)CC1`, the GFP signal change (wild-type ribosome) is -4.87% (inactive), the OD600 change came out at -13.4% and the RFP signal change stood at 1.11%.

With `Cc1ccc(S(=O)(=O)N(C)C[C@@H]2Oc3c(NS(=O)(=O)c4ccc(F)cc4)cccc3C(=O)N([C@@H](C)CO)C[C@H]2C)cc1`, the GFP signal change (wild-type ribosome) is -1.93% (inactive), the OD600 change was determined as 3.45% and the RFP signal change is 0.647%.

As to `COc1ccc(CN(C)C[C@H]2OCc3cn(nn3)CCCC(=O)N([C@@H](C)CO)C[C@@H]2C)cc1`, the GFP signal change (wild-type ribosome) is -0.663% (inactive), the OD600 change is 4.94% and the RFP signal change is -1.83%.

As for `COc1ccccc1CN1[C@H](CO)[C@H](c2ccccc2)C12CN(C(=O)c1ccccn1)C2`, the GFP signal change (wild-type ribosome) was -7.66% (inactive), the OD600 change was -1.5% and the RFP signal change was determined as 11%.

In the case of `CC(=O)Nc1ccc(C=CC(=O)c2ccc([N+](=O)[O-])cc2)cc1`, the GFP signal change (wild-type ribosome) was 5.97% (inactive), the OD600 change is 7.9% and the RFP signal change amounted to -0.138%.

Regarding `O=C1NCCOCc2cn(nn2)CC[C@@H]1Cc1ccccc1`, the GFP signal change (wild-type ribosome) was 4.08% (inactive), the OD600 change turned out to be 6.55% and the RFP signal change was determined as -0.105%.

Take `CC(C)(C)n1ncc2c(=O)n(Cc3ccc(Cl)cc3)cnc21`: the GFP signal change (wild-type ribosome) was 1.17% (inactive), the OD600 change is 1.78% and the RFP signal change was -4.59%.

Turning to `CCCNC(=O)N1CC(=O)N2[C@H](C1)[C@@H](c1ccc(C#Cc3ccccc3)cc1)[C@@H]2CO`, the GFP signal change (wild-type ribosome) was -41.7% (inactive), the OD600 change is -70.4% and the RFP signal change came to -0.11%.

Take `S=C(NCC1CCCO1)N1CCN(c2ccc(Cl)c(Cl)c2)CC1` (centres undefined): the GFP signal change (wild-type ribosome) was -56.8% (inactive), the OD600 change was -79.1% and the RFP signal change stood at -18.4%.

`C[C@H]1CN(C)C(=O)c2cc(N(C)C)ccc2O[C@H]1CN(C)C(=O)OC(C)(C)C`: the GFP signal change (wild-type ribosome) is -3.1% (inactive), the OD600 change was -2.56% and the RFP signal change came to 0.88%.

As to `O=C(NCc1ccccc1)c1cccc(NC(=O)C2CCCCC2)c1`, the GFP signal change (wild-type ribosome) is -29.5% (active), the OD600 change is -22.2% and the RFP signal change was -7.71%.

Take `CC(=O)N1CCC(N(C(=O)Nc2ccc(Cl)cc2)C(C)C)CC1`: the GFP signal change (wild-type ribosome) was -25.5% (active), the OD600 change was -18% and the RFP signal change is -0.55%.

On to `O=C(CSc1nc2ccccc2[nH]1)N/N=C/C=C\c1ccccc1[N+](=O)[O-]`, for which the GFP signal change (wild-type ribosome) was -28.1% (active), the OD600 change is 3.26% and the RFP signal change was 1.21%.

Take `O=[N+]([O-])c1ccc(N2CCN(c3ccc(O)cc3)CC2)c(Cl)c1`: the GFP signal change (wild-type ribosome) is -7.92% (inactive), the OD600 change came to 0.78% and the RFP signal change was 1.58%.
